Assay outcomes (PubChem BioAssay)
Compounds with a hit are over-represented: about 6.6% of the library has one in this group of screens.
KB-3-1 cytotox = kills parental KB-3-1 adenocarcinoma cells | KB-3-1 viability, CellTiter-Glo ATP luminescence, 72 h | actives 1.4% (n = 400,000) | Potency, µM (titrated, usually from 46.1 µM), most hits filed as cytotoxic | AID 1347075; note: % is set by controls: 0 for no effect and ±100 for the full control effect; nearly all actives have a fitted effect of over 60% in size
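Parental KB-3-1 viability, qHTS format: 72 h compound exposure, 37 °C; CellTiter-Glo; media-only wells and DMSO plates as controls; concentration-effect fits on corrected data.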
TSG101-PTAP inh = blocks PTAP/TSG101 interaction to inhibit HIV-1 budding; Q99816; Fluorescence polarization, FITC-PTAP peptide / Tsg101 binding; Potency, µM (series often up to 115 µM), for inactives: top-dose activity change, negative = inhibition, usual class: inhibitors; 340,000 tested, under 10 active; AID 493005; active = well fitted inhibition curve with a large enough effect in the main read-out, with a control signal flat, not every such curve was filed as active; inconclusive = small, poorly fitted or top-dose-only effect, or effect the other way, or a change in a side signal; inactive = no such curve, though single readings can be large or run the other way; note: % of control where 0% means no effect
Target sequence (Q99816 whole entry, looked up): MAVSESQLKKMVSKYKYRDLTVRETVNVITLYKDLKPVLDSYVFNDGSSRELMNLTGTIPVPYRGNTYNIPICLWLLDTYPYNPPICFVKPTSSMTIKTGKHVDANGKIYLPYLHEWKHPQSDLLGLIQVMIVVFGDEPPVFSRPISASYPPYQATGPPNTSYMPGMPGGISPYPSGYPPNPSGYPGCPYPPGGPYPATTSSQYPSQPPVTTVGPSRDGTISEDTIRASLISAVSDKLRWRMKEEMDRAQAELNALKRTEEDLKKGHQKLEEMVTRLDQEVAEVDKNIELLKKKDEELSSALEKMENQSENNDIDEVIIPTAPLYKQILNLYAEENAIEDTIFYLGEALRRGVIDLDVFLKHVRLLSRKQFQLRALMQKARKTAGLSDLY
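Fluorescence anisotropy tracks displacement of a FITC-tagged PTAP peptide (50 nM) from the Tsg101 binding domain (10 uM), following a 20 min room-temperature incubation at pH 7.5.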
RGS4 inhibitor = human RGS4 inhibition; P49798; Transcreener GDP fluorescence polarization, RGS4-accelerated GTP hydrolysis; Potency, µM (series often up to 114 µM), for the others: at the highest dose activity change, negative = inhibition, actives largely listed as inhibitors; actives 0.039% (n = 390,000); note: % is set by controls: 0 for no effect and ±100 for the full control effect; nearly all actives have a fitted effect of over 75% in size
Target sequence (P49798 whole entry, looked up): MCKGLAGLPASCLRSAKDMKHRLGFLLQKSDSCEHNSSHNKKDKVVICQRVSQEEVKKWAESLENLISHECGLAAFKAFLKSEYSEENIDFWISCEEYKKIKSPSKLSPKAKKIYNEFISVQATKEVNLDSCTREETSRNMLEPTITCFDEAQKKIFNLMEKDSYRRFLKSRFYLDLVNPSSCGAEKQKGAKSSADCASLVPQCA
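MLSMR compounds (23 nl, pin-transferred) preincubated 10 min at room temperature with a 500nM (2x) first reagent, then RGS4 at 900nM (2x) plus Transcreener GDP mix added; fluorescence polarization (620/688 nm) read before and after 90 min at 30 °C.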
SW480 rereplic = DNA re-replication induction in SW480 cells; Potency, µM (highest dose often 46.1 µM), without a hit: at the top dose re-replication activation, most hits filed as activators; actives 1.8% (n = 340,000); SW480 DNA re-replication, Hoechst DNA content imaging, 48 h; note: % of control where 0% means no effect; nearly all actives have a fitted effect of over 55% in size
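Compounds, transferred as 23 nL by pin tool, were incubated with cells for 48 hr; DNA content per nucleus was then quantified by Hoechst staining and fluorescence plate imaging.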
MCF10A rereplic = induces DNA re-replication in MCF 10a normal breast cells; Potency, µM (series often up to 46.1 µM), for the others: top-dose activity, positive = re-replication, usual class: activators; MCF 10A DNA re-replication, Hoechst nuclear intensity, 48 h; actives 2.9% (n = 350,000); AID 624296; note: % of control where 0% means no effect; nearly all actives have a fitted effect of over 50% in size
KB-V1 cytotox = kills drug-selected multidrug resistant KB-V1 cells. KB-V1 MDR cells viability, CellTiter-Glo, 72 h. actives 3.4% (n = 400,000). AID 1347076. Potency, µM (doses to about 46.1 µM), actives largely listed as cytotoxic; note: % is set by controls: 0 for no effect and ±100 for the full control effect; nearly all actives have a fitted effect of over 60% in size
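KB-V1 cells (P-gp-expressing MDR subline of KB-3-1) in phenol-red-free DMEM with 10% FBS were exposed to library compounds over a concentration series for 72 h at 37 degrees C. Viability read by CellTiter-Glo luminescence; concentration-effect curves fitted after normalization.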
Starred values were filed as active, the others as inactive; i = inactive; ? = inconclusive; . = no result given; [ ] = remark or other dose. Unless noted, calls come from the whole dose curve; as a rule, active = well fitted curve in the direction sought with a large enough effect; inconclusive = small, poorly fitted or top-dose-only effect, or another doubt; inactive = no such curve, though single readings can be large; an effect the other way counts as inactive or inconclusive. Potency is the fitted concentration of half-maximal effect.

SMILES	KB-3-1 cytotox	TSG101-PTAP inh	RGS4 inhibitor	SW480 rereplic	MCF10A rereplic	KB-V1 cytotox
CCOc1ccc(S(=O)(=O)N(CC(=O)N/N=C/c2cccs2)c2ccc(C)cc2)cc1	i	-8%	-11%	-4%	5%	23µM*
COc1ccc(/C=C\C(=O)c2c(O)ccc3c(C)cc(=O)oc23)cc1OC	16µM*	-5%	?	?	?	21µM*
CCN(c1ccccc1)S(=O)(=O)c1cc(C(=O)Nc2ccc(F)c(F)c2)ccc1F	i	-1%	4%	?	13µM*	i
CCCN1C(=O)c2ccccc2NC1c1ccc(OC)cc1O (stereo not given)	?	-1%	-27%	3%	?	5.8µM*
CCCC1OC2C[C@@H]3[C@H]4CCC5=CC(=O)C=C[C@]5(C)[C@H]4C(O)C[C@]3(C)[C@]2(C(=O)CO)O1 (stereo not given in full)	i	.	6%	.	.	i
Cc1ccc(S(=O)(=O)N2CCC(C(=O)Nc3ccc(S(=O)(=O)N4CCOCC4)cc3)CC2)cc1	23µM*	-1%	-7%	3%	6%	16µM*
N#Cc1ccc(-c2ccc(Cl)cc2)nc1SCC(=O)c1cccc(Cl)c1	?	2%	-10%[11.4 µM]	-22%	-2%[9.22 µM]	?
CCOC(=O)c1ccc(N2CCN(c3cc(C)ccc3C)CC2)c(N)c1	i	-7%	0%	?	18µM*	i
CC1=NN(C(=O)c2ccncc2)C(=O)C1N=Nc1ccc2ccccc2c1 (stereo not given)	?	-1%	?	24%	12%	6.5µM*
O=S(=O)(c1cccc(Cl)c1)N1CCN(c2nc(-c3cccs3)nc3ccccc23)CC1	?	.	-7%	.	.	i
Cc1cccc(OCc2nnc(SCC(=O)N3c4ccccc4CCc4ccccc43)o2)c1	i	-3%	-35%	-2%	-7%	?
CC(C)Sc1nc2c(cnn2-c2ccccc2)c(=O)[nH]1	i	-2%	14%	0%	15%	i
COc1ccccc1-c1cc(C(=O)N/N=C/c2ccc(C)o2)c2ccccc2n1	i	-1%	11%	?	6%	i
CC(C)c1ccc(Cn2ccc3c4c(N)nc(NC5CC5)nc4ccc32)cc1	.	.	-141%[56.9 µM]	.	.	.
CCN(CCCn1c(=S)[nH]c2ccc(N3CCOCC3)cc2c1=O)c1ccccc1	i	2%	3%	?	18µM*	?
C/C(=N/NC(=O)c1ccco1)c1cccc(NC(=O)c2ccc(C)s2)c1	i	-5%	-24%	-2%	3%	10µM*
COc1ccc(-c2[nH]nc3oc(=O)c(CCO)c(C)c23)cc1	i	0%	3%	4%	11%	i
COc1ccc(C)cc1NC(=O)c1ccccc1NS(=O)(=O)c1ccc(Cl)s1	5.2µM*	-5%	-2%	-20%	21µM*	3.3µM*
Cc1ccc(S(=O)(=O)c2c(O)cc(C)c(NS(=O)(=O)c3ccc(Cl)cc3)c2C)cc1	i	.	12%	.	.	i
N#CC1=C(N)Oc2c(ccc3ccccc23)C1c1ccsc1 (stereo not given)	6.5µM*	1%	-19%	?	?	?
OCC1(Cc2ccc(Cl)cc2)CCN(Cc2ccccc2F)CC1	?	-3%	-14%	-9%	12%	i
CCCCc1nc(NCCNC(=O)c2ccco2)c(C#N)c2c1CSC(C)(C)C2	i	-3%	-49%	?	?	2.3µM*
COc1ccc2c(CNC3CCC(C)CC3)c(C(=O)O)n(Cc3ccc(F)cc3)c2c1 (stereo not given)	i	.	-22%	.	.	i
O=C(Nc1c(F)cccc1F)c1cnc(N2CCN(c3ccccn3)CC2)c2ccccc12	?	-4%	-5%	15%	20%	10µM*
Cn1c(O)c(N=NC(=O)c2ccccc2O)c2ccccc21	i	-2%	?	?	?	16µM*
SMILES	KB-3-1 cytotox	TSG101-PTAP inh	RGS4 inhibitor	SW480 rereplic	MCF10A rereplic	KB-V1 cytotox
Cc1ccc(-c2c(C(=O)N3CCN(c4cc(Cl)ccc4C)CC3)oc(=O)c3ccccc23)cc1	i	.	0%	.	.	i
O=C(NN1C(=O)/C(=C/c2cccnc2)SC1=S)C(c1ccccc1)c1ccccc1	?	-6%	-32%	8%	13µM*	i
COc1ccc(S(=O)(=O)/N=C2\C=C(Nc3ccc(O)cc3)C(=O)c3ccccc32)cc1	5.2µM*	0%	-11%	16µM*	4.6µM*	16µM*
COc1ccc2c(CNCc3cccs3)c(C(=O)O)n(Cc3ccccc3C)c2c1	i	.	14%	.	.	i
C#CCOCCOCCOCCNc1nc(N2CCN(C(=O)[C@H](CCCCN)n3cc(CCCC)nn3)CC2)nc(N2CCN(C(=O)[C@H](Cc3ccc(O)cc3)n3cc(CCO)nn3)CC2)n1	i	-6%	-47%	-41%	-1%	i
CC(=O)NC(CSC(CC(=O)c1ccco1)c1ccc(C)cc1)C(=O)O (stereo not given)	i	-3%	-14%	?	21µM*	i
Cc1cc(O)c(C(C)C)cc1N=Cc1ccc(N(C)C)cc1	.	0%	-87%	?	21µM*	.
COc1ccc([C@H]2CC(=O)C=C(c3c(OC)cccc3OC)C2)cc1	?	-3%	12%	18µM*	1.2µM*	?
CC1Cc2cc(S(=O)(=O)CCC(=O)Nc3ccccc3F)ccc2N1C(=O)C1CC1 (stereo not given)	.	.	7%	.	.	.
Cc1ccc(Nc2c3c(nc4nncn24)CCC3)cc1C	.	.	37%	.	.	.
CC12CCC(C/C1=N\N=C1\NC(=O)/C(=C\c3cccc(Br)c3)S1)C2(C)C (stereo not given)	i	-1%	-17%	11%	18µM*	?
COC(=O)C(C(C)=O)C1=C/C(=N\S(=O)(=O)c2ccc(C)cc2)c2ccccc2C1=O (stereo not given)	i	1%	-30%	?	?	i
CCN(CCCNC(=O)c1cc(Nc2ccccc2OC)nc2ccccc12)c1cccc(C)c1	i	.	-24%	.	.	i
COc1ccc(NC(=O)C2(c3cccs3)CCOCC2)cc1Cl	i	.	-7%	.	.	i
CN1CCN(C(=O)CSc2nc(-c3cccs3)cc(-c3cccs3)c2C#N)CC1	?	1%	-46%	?	21µM*	?
CN(Cc1ccco1)c1ncnc2ccc(-c3ccc4c(c3)OCO4)cc12	i	-1%	-11%	0%	25%	i
Cc1ccccc1OCCn1cc(C(=O)c2ccco2)c2ccccc21	i	.	1%	.	.	i
COc1ccc(-c2cc(C(=O)NCCc3ccc(OC)c(OC)c3)c3ccccc3n2)cc1	.	.	-22%	.	.	.
O=C(CCSCc1cnn(-c2ccccc2)c1-n1cccc1)NCc1ccccc1Cl	.	.	1%	.	.	.
